Sampled rows, rich in hits. Any-hit rate of the full collection: about 1.5%.
AID504770 = growth inhibition of E. coli YBA685, primary screen, V. cholerae RctB inhibitors; actives 0.27% (n = 130,000); AID 504770, 2011; z-score (test concentration not listed); E. coli YBA685 rctB-dependent plasmid, OD600 growth, 3 h; stronger effect = lower value; in the data active means z-score below about -2, passing the limit was not always enough
MenB inh = M. tuberculosis MenB inhibitors, primary screen, biochemical, absorbance; inhibition, % (test concentration not listed); actives 0.43% (n = 100,000); 1,4-dihydroxy-2-naphthoyl-CoA synthase (Mycobacterium tuberculosis (strain ATCC 25618 / …; MenB enzyme assay, absorbance read-out; in the data active means inhibition above about 21%, passing the limit was not always enough
MbtI inh = MbtI salicylate synthase inhibitors, primary screen, biochemical, fluorescence intensity; P9WFX0; actives 0.89% (n = 100,000); AID 493033, 2011; inhibition, % (test concentration not listed); purified MbtI enzyme, fluorescence intensity read-out; in the data active means inhibition mostly above about 56%, no sharp cut-off; inactive means mostly below about 77%
Target sequence (P9WFX0 whole entry, looked up): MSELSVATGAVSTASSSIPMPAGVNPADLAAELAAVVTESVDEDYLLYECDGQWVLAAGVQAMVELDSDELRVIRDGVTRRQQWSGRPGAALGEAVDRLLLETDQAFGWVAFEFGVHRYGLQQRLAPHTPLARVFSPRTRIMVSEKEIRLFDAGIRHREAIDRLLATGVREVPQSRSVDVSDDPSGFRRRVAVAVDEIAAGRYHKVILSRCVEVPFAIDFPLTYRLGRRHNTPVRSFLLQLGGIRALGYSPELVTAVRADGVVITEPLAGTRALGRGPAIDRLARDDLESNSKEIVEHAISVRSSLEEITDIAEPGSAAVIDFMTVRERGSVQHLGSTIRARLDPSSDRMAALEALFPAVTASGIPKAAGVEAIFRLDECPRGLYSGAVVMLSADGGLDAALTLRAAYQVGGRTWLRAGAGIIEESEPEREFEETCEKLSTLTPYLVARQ
Polio RdRp inh = poliovirus RdRp elongation inhibitors, primary screen, biochemical, fluorescence polarization, total intensity; Genome polyprotein (Poliovirus type 1 (strain Mahoney)), P03300; poliovirus polymerase elongation; stronger effect = lower value; % elongation, % (compound at 16.7 µg/mL); actives 0.66% (n = 150,000); AID 588519, 2011; in the data active means % elongation below about 90%
Starred values were filed as active, the others as inactive; i = inactive; nt = no result shown.

SMILES	AID504770	MenB inh	MbtI inh	Polio RdRp inh
O=C(Nc1ccc(N2CCOCC2)c2nonc12)c1ccco1	1.35	-2.8	1.1	99.0
O=C1COc2ccc(-c3csc(-n4nccc4C(F)(F)F)n3)cc2N1	-0.2	-22.7	13.6	87.0*
CCn1c(N)c(C(=O)NC)sc1=S	-0.45	-21.2	86.7*	97.0
CCc1c(C)sc(NC(=O)/C=C/c2cccs2)c1C(=O)OC	-1	-42.3	-17.9	100.0
O=C(Nc1cccc(Cl)c1)OCC#Cc1ccc(-c2ccccn2)s1	1	nt	nt	nt
Clc1ccc(CSc2ncccn2)cc1	-0.8	-0.6	20.1	103.0
O=C(O)C1(c2ccccc2)CCC(Nc2ccccc2)C1 (stereo not given)	-1	-4.6	nt	69.0*
Fc1ccccc1C=Nc1cccc2ccccc12	-0.45	-38.2	111.7	102.0
O=C(O)CC1(CC(=O)Nc2ccc(N3CCOCC3)c(Cl)c2)CCCCC1	0.2	nt	nt	nt
O=C(Oc1nsnc1N1CCOCC1)N1CCCCC1	0.75	8.2	6.8	101.0
Nn1c(SCCOc2ccccc2)nnc1-c1ccccc1	1.05	-29.6	34.2	79.0*
Cc1nc2sccn2c1-c1csc(Nc2cccc(Cl)c2C)n1	-0.2	-10.5	70.2*	99.0
O=C1C=C(Nc2ccccc2)C(=O)c2ccccc21	1.4	-16.4	7.1	99.0
CN(CC(=O)N1CCCC1=O)Cc1ccccc1	-0.55	-59.3	-5.1	105.0
Cc1ccc(Nc2nc(C(=O)N3CCCCC3)cs2)cc1	0.5	1.4	nt	100.0
O=C1C(Sc2ncn[nH]2)=C/C(=N/S(=O)(=O)c2cccs2)c2ccccc21	0.45	-29.7	90.1	87.0*
O=C1/C(=C\c2ccc(Br)o2)CC/C1=C/c1ccc(Br)o1	0.55	-37.5	41.8	43.0*
CCC(=O)Nc1nnc2n1CCS2	nt	nt	nt	107.0
N#CC1=C(SCc2ccccc2)SC(c2ccccc2O)NC1=O (stereo not given)	-3.4*	-1.2	21.4	102.0
Cc1ccc2oc(=O)n(CC(=O)c3ccc(F)cc3)c2c1	0.25	nt	nt	nt
COc1ccc(Cl)cc1NC(=O)c1c(NCc2sccc2C)sc2c1CCCC2	nt	nt	nt	70.0*
CC(C)Nc1nn(CN2CCN(C(=O)c3ccccc3)CC2)c(=S)s1	-0.5	-3.3	76.8*	91.0
COc1ccc(C(=O)NCc2cn3ccc(C)cc3n2)cc1	nt	nt	nt	107.0
CCOc1ccc(CCNC(=O)c2cnc3c(-c4ccc(F)cc4)c(C)nn3c2C)cc1	nt	nt	nt	105.0
CCOC(=O)NC1(Nc2ccccc2)Oc2ccccc2O1	0.15	-15.2	11.1	99.0
SMILES	AID504770	MenB inh	MbtI inh	Polio RdRp inh
N#Cc1ccc(C(=O)OC2CCCCC2=O)cc1 (stereo not given)	0.75	1.3	10.8	102.0
Cc1ccccc1OCC1CN(CN2CCC(C)CC2)C(=O)O1 (stereo not given)	0.3	-9.1	-1.1	102.0
CCn1c(-c2cc(OC)ccc2OC)csc1=Nc1ccc(O)cc1	-0.15	-37.5	65.8*	87.0*
CN(C)C(=O)N1CCN(S(=O)(=O)c2ccccc2)CC1	1.35	37.1*	1.5	101.0
CC(c1nc2ccccc2c(=O)[nH]1)N1CCN(Cc2ccc(Cl)s2)CC1 (stereo not given)	1.15	-6.6	9.3	-3.0*
COC(=O)Nc1scc2c1c(=O)oc1ccccc12	-0.35	-20.8	70.9*	98.0
O=C(Cc1ccccc1)Nc1sc2c(c1C(=O)Nc1ccccc1)CCCCC2	nt	nt	nt	100.0
COc1ccc(-n2c(C(C)N3CCCCC3)n[nH]c2=S)cc1 (stereo not given)	-5.25*	1.5	-5.8	103.0
NS(=O)(=O)c1ccc(NC(=O)CCC(=O)Nc2ccc(S(N)(=O)=O)cc2)cc1	-0.25	-19.6	5.7	102.0
O=C(N/N=C/c1ccco1)C1CN(S(=O)(=O)c2ccccc2)CCN1S(=O)(=O)c1ccccc1 (stereo not given)	-1.2	-32.4	83.6*	102.0
Clc1ccc(OCCn2ccnc2)c(Br)c1	-2.7*	-2.3	-11.9	101.0
CC1(C)N([O-])c2ccccc2[N+]1=O	-3.95*	-41.2	24.5	96.0
CCc1ccc(S(=O)(=O)c2nnn3c2nc(NCc2ccccc2)c2cc(Cl)ccc23)cc1	nt	nt	nt	104.0
CC(C)c1cccc(C(C)C)c1NC(=O)Cc1cccs1	-0.35	0.3	nt	102.0
c1ccc(-c2nc(N3CCCCC3)c3ccccc3n2)cc1	-0.15	32.8*	55.0	101.0
CCCSc1nc2ccc(S(=O)(=O)N3CCOCC3)cc2[nH]1	-0.1	-20.3	93.3*	64.0*
COC(=O)c1c(-c2cccs2)csc1NC(=O)CN1CCOCC1	-0.85	-19.4	-21.9	99.0
COc1ccc(-c2csc(NC(C)=O)n2)cc1C	0.85	nt	nt	102.0
N/C(=N\OC(=O)N1CCOCC1)c1ccccc1	-2.7*	8.3	-3.2	100.0
COc1ccc(C2C(C#N)=C(N)OC3=C2C(=O)CCC3)cc1 (stereo not given)	-0.15	-19.0	11.3	102.0
O=c1cc(CSc2ncccn2)c2cc3c(cc2o1)CCC3	-0.15	0.9	12.9	100.0
CCc1ccc(S(=O)(=O)c2nnn3c2nc(NCc2cccc(OC)c2)c2cc(Cl)ccc23)cc1	nt	nt	nt	89.0*
O=C(Cn1c(SCCOc2ccccc2)nc2ccccc21)N1CCOCC1	nt	nt	nt	81.0*
CCOC(=O)c1nnn(-c2nn3nnnc3c3ccccc23)c1C	0.7	32.3*	13.6	100.0
Cc1cc(C)cc(NC(=O)CC(C(=O)O)N(C)C)c1 (stereo not given)	0.95	nt	nt	nt
SMILES	AID504770	MenB inh	MbtI inh	Polio RdRp inh
Cc1cc(C)nc(SCC(=O)OCC(=O)c2ccc3[nH]c(=O)[nH]c3c2)n1	-0.6	1.7	0.0	101.0
O=C(COC(=O)c1ccc(Br)cc1)NCc1ccccc1	-0.1	nt	-2.9	100.0
CCOC(=O)/C(C#N)=C\N1CCOCC1	-0.25	-1.0	11.1	102.0
COC(=O)C(C)n1nnc2sc(-c3ccccc3)cc2c1=O (stereo not given)	nt	nt	nt	126.0
O=C1C(NS(=O)(=O)c2ccccc2)=C/C(=N\S(=O)(=O)c2ccc(F)cc2)c2ccccc21	-0.85	0.0	-2.1	78.0*
Nc1sc2c(c1C(=O)Nc1ccc(Cl)cc1)CCC2	-0.05	-2.9	nt	89.0*
O=C(COC(=O)/C=C/c1ccccc1)Nc1c(F)cccc1F	0.3	nt	-0.2	104.0
O=C(OCc1ccccc1)N1CCOCCN(C(=O)OCc2ccccc2)CCOCC1	-0.1	-20.3	-23.7	100.0
Cc1ccc(/C=C/C(=O)NCC2CCN(C(=O)/C=C/c3ccc(C)o3)CC2)o1	-0.55	-3.8	88.9*	99.0
Cc1cccc(C)c1NC(=O)CO/N=C/c1ccccc1O	0.75	-34.4	-58.0	100.0
CCN(CC)c1nc(N2CCOCC2)nc(N2CC(=O)N(c3ccccc3)C2=N)n1	-0.1	18.6	-14.0	102.0
COC(=O)c1cc(S(=O)(=O)NCCN(Cc2ccco2)C2CCCC2)cn1C	-1.5	-19.3	-2.8	100.0
N#Cc1c(NC(=O)CON2C(=O)CCC2=O)sc2c1CCCC2	-0.15	2.9	15.2	99.0
O=C1c2ccccc2-c2nc3ccccc3nc21	-0.4	12.0	5.0	100.0
C/C(N)=C(/C#N)C(=O)COc1ncnc2c1cnn2-c1ccccc1	0.25	-8.3	-0.5	105.0

High-throughput results as filed in PubChem.
